Test results taken from article PMC6579518.

What follows are substances tested against Large ribosomal subunit protein eL14A (UniProt P36105) (assay: cross-link between two proteins; cross-linking mass spectrometry).
Large ribosomal subunit protein eL14A, sequence (P36105 whole entry): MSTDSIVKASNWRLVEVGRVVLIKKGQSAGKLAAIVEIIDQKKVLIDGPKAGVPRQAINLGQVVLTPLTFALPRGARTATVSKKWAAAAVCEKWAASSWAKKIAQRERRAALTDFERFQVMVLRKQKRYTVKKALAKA

Large ribosomal subunit protein eL32, P38061, sequence (P38061 whole entry): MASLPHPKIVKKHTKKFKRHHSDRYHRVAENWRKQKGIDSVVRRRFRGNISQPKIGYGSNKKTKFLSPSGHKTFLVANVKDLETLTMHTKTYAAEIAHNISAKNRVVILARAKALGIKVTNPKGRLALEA
Large ribosomal subunit protein uL13A, P26784, sequence (P26784 whole entry): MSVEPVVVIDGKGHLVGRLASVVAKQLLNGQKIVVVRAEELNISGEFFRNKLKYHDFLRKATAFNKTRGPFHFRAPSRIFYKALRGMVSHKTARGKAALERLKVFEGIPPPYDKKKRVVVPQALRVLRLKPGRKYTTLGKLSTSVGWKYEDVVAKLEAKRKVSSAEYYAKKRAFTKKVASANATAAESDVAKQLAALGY
Large ribosomal subunit protein uL13B, P26785, sequence (P26785 whole entry): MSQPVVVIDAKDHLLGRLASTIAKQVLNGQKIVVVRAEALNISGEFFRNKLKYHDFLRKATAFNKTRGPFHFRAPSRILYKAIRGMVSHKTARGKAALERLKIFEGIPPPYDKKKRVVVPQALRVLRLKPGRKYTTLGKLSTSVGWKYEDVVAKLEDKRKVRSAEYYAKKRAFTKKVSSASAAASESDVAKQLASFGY

Listed as a hit, yes:
Large ribosomal subunit protein uL13A, P26784
Large ribosomal subunit protein uL13B, P26785
Large ribosomal subunit protein uL30A, P05737

Each substance was assayed against Ribosome biogenesis protein ALB1 (UniProt P47019) in the same assay as above.
Ribosome biogenesis protein ALB1, sequence (P47019 whole entry): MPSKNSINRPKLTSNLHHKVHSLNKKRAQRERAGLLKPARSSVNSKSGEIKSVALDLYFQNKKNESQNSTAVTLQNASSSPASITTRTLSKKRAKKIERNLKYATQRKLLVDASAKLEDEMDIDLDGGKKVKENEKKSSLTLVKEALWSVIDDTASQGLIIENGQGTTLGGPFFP

Listed as a hit, yes:
Large ribosomal subunit protein uL24A, P05743
Large ribosomal subunit protein eL32, P38061
Large ribosomal subunit protein eL6B, P05739
